# Compound activity: PubChem, National Center for Advancing Translational Sciences (NCATS)
# D3 antag: qHTS of D3 Dopamine Receptor Antagonist: qHTS; max response, negative = inhibition, %; AID 652054, 2013; D3R cells, DiscoveRx beta-arrestin luminescence, antagonist mode; hits give low values; hit rate 2.5% among 360,000; in the data active = max response below about -50%; inconclusive = no clear call, values can overlap the other calls; also: % is scaled to controls: 0 for no effect and ±100 for the full control effect
#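 Cells plated overnight at 1500 cells/well, then exposed to library compounds with dopamine controls for 90 minutes at 37 degrees C. DiscoveRx reagent added for 30–60 minutes at room temperature; luminescence read, quantitative HTS format.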
# DRD3 agonist: qHTS of D3 Dopamine Receptor Agonist: qHTS; D(3) dopamine receptor (Homo sapiens), P35462; D3R DiscoveRx beta-arrestin cells, luminescence, 90 min; max activation, %; hit rate 0.58% among 410,000; AID 652048, 2013; in the data active = max activation above about 30%; also: 0% is about no effect
#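 Agonist-mode cell screen: cells plated at 1500/well and incubated overnight at 37 °C, then exposed to library compounds for 90 min at 37 °C. Detection reagent was added for 30–60 min at room temperature, and luminescence was read.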
# D1 agonist: Allosteric Agonists of the Human D1 Dopamine Receptor: qHTS; D(1A) dopamine receptor (Homo sapiens), P21728; HEK293 T-REx D1 cells, calcium flux, agonist mode; activation, % at 2 µM; hit rate 1% among 360,000; AID 504660, 2011; in the data active = activation above about 30%; also: 0% is about no effect
# Target sequence (P21728 whole entry, looked up): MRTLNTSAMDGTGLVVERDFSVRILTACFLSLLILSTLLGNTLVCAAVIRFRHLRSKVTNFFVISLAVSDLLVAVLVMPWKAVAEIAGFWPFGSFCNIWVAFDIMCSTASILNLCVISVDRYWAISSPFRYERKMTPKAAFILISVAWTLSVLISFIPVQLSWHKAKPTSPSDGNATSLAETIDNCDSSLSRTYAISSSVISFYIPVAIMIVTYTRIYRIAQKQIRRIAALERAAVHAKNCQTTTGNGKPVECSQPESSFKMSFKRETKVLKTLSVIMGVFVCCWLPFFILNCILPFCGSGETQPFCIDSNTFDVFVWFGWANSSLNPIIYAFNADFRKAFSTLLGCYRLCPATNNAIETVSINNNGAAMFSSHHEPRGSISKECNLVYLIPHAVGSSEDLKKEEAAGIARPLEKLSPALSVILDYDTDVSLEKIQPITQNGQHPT
#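 Tetracycline-induced HEK293 TREx D1 cells, force-coupled to calcium signalling, were dye-loaded with a no-wash calcium kit. Compound was pin-added after a 10 s baseline. Fluorescence was read kinetically at 1 cycle/s for 180 s, with calcium rises flagged as agonism.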
# D1 PAM: Potentiators of Human D1 Dopamine Receptor: qHTS. HEK293 TREx D1 cells, calcium flux, dopamine EC20 potentiation. potentiation, % at 10 µM. hit rate 0.036% among 360,000; in the data active = potentiation above about 30%; also: 0% is about no effect
# D1 antagonist: Antagonist of Human D 1 Dopamine Receptor: qHTS | D(1A) dopamine receptor (Homo sapiens), P21728 | HEK293 TREx D1 cells, calcium flux, dopamine EC80; hits give low values | activity change, negative = inhibition, % at 10 µM | hit rate 3.2% among 360,000 | AID 504652, 2011; in the data active = activity change below about -30%; also: % is scaled to controls: 0 for no effect and ±100 for the full control effect
#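 After overnight tetracycline induction at 30 C, force-coupled D1 HEK293 cells took up a no-wash calcium dye at room temperature. Compounds were added and monitored 180 s, and the response to EC80 dopamine was then recorded.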
# Numbers without * were called inactive; ? = inconclusive; · = no result given. This is a sample that favours compounds with a hit; in the whole collection about 6% have one here.
SMILES,D3 antag,DRD3 agonist,D1 agonist,D1 PAM,D1 antagonist
O=C(Nc1ccncc1)Nc1cccc(Cl)c1,4,-7,13,-15,-23
O=C(NCCSCc1c(F)cccc1Cl)c1ccco1,9,1,12,-10,-33*
O=C(CCCN1C(=O)/C(=C/c2ccccc2)SC1=S)NCCCn1ccnc1,-1,8,14,4,-30*
CCOc1ccc2c(c1)c(=O)c(C(=O)c1ccccc1)cn2Cc1ccccc1F,·,7,1,0,-13
COC(=O)c1ccccc1NC(=O)CSc1cc(-c2ccccc2)nc(C)n1,·,2,20,2,0
Cc1cc(C)cc(-n2c(C)cc(/C=C3\C(=N)N4N=C(CC(C)C)SC4=NC3=O)c2C)c1,-2,4,0,-14,-8
Cc1ccc(Nc2nc(N)nc(CN3CCc4ccccc4C3)n2)cc1,-64*,-15,1,-8,-37*
CC(=O)c1ccc(S(=O)(=O)NC2CC(=O)N(c3ccc(Cl)cc3)C2)cc1 (configuration not stated),6,-1,13,-2,-34*
Cc1ccc(C(=O)n2nc(C)c(S(=O)(=O)N3CCOCC3)c2C)cc1,·,-18,-2,0,9
CC(C)CCOc1ccc(NC(=O)C2OC3OC(C)(C)OC3C3OC(C)(C)OC23)cc1 (configuration not stated),-10,2,-1,4,-43*
Cc1cccn2c(=O)cc(COc3ccc(NC(=O)C(C)Oc4ccccc4)cc3)nc12 (configuration not stated),·,8,1,-3,-49*
COc1ccc(C[C@@H]2CN3C(=NC[C@@H]3C)N2C[C@H](C)NC(=O)c2ccc(C)c(Br)c2)cc1,-22,-32,2,-3,-7
COc1ccc(OCCSc2ccc(S(=O)(=O)N3CCCC3)cn2)cc1,7,13,22,·,0
COc1ccc(NC(=O)c2ccc3oc(=O)c(S(=O)(=O)c4ccc(C)cc4)cc3c2)cc1OC,·,-6,1,5,-4
CCCCC(=O)OCC(=O)[C@]1(O)Cc2c(O)c3c(c(O)c2[C@@H](O[C@H]2C[C@H](NC(=O)C(F)(F)F)[C@H](O)[C@H](C)O2)C1)C(=O)c1c(OC)cccc1C3=O,·,-7,·,·,·
S=c1nc(-c2ccccn2)c(-c2ccccn2)n[nH]1,-78*,-11,·,·,·
CC1(C(=O)NCCC(F)(F)F)Cc2c(-c3cccc(C(N)=O)c3)ccnc2O1 (configuration not stated),-59*,-4,·,·,·
CCCCc1nc(Cl)c(CO)n1Cc1ccc(-c2ccccc2-c2nn[nH]n2)cc1,23,6,4,-2,-22
CN(C)CC#CCC(O)(c1ccccc1)c1ccccc1,12,-9,2,-8,-10
CCOc1ccc(-c2nnc(SCC(=O)Nc3cccc(Cl)c3C)o2)cc1,·,7,22,0,-35*
COc1ccc(S(=O)(=O)NCc2cccnc2)cc1Br,47,18,15,-6,-32*
CCOC(=O)Cc1nn(Cc2nc(-c3ccc(C#N)cc3)cs2)c(=O)c2ccccc12,19,31*,5,-11,-22
O=C(O)/C=C\C(=O)Nc1ccc(Oc2ccc(Br)cc2)cc1,8,6,-1,-4,-31*
COc1ccc2c(c1)c(CC(=O)OCC(=O)O)c(C)n2C(=O)c1ccc(Cl)cc1,-54*,-2,1,10,25
CN(C(=O)c1cc2c(Cl)nc3ccccc3c2s1)c1cccc(C(F)(F)F)c1,·,5,2,1,2
SMILES,D3 antag,DRD3 agonist,D1 agonist,D1 PAM,D1 antagonist
CCCNC(=O)C1(C)CCN(Cc2cccc(OC(=O)c3ccccc3)c2)C1 (configuration not stated),-79*,-16,·,·,·
COc1ccccc1N1CCN(C(=S)NC(=O)c2ccc([N+](=O)[O-])cc2)CC1,21,-11,·,·,·
COc1cc(C(CC(=O)Nc2ccc(Br)cn2)N2Cc3ccccc3C2=O)cc(OC)c1OC (configuration not stated),·,-4,2,0,4
CCOc1ccccc1-c1nc(-c2cc3ccccc3nc2OC)no1,28,34*,2,0,-13
COc1ccc(-n2ncc(C(C)NS(=O)(=O)c3cc(F)ccc3C)c2C)cc1 (configuration not stated),-58*,-12,0,-1,3
COc1cc(-c2nnc(COC(=O)c3nn(CC(C)C)c(=O)c4ccccc34)o2)cc(OC)c1OC,43,56*,5,1,-8
CCc1n[nH]c(=S)n1/N=C/c1ccc(-c2ccc(Br)cc2)o1,-146*,0,·,·,·
CCOC(=O)c1nn(-c2ccc(OC)cc2)c(=O)c2c(NC(=O)Cc3ccccc3)scc12,·,·,4,16,2
COc1ccc(CCNc2ncnc3c2oc2ccccc23)cc1OC,12,22,13,-15,-69*
O=C(CNC(=O)c1ccc(Cl)cc1)OCc1cc(=O)n2nc(C3CCCCC3)sc2n1,·,1,7,-4,-6
O=[N+]([O-])c1ccc(N=Cc2sc3ccccc3c2O)cc1,7,-6,32*,-7,7
Cc1ccc2c(c1)C1CN(C)CCC1N2C(=O)Nc1ccc(Cl)cc1 (configuration not stated),-28,-5,36*,-12,-73*
O=C1c2cccc3c([N+](=O)[O-])ccc(c23)C(=O)N1c1ccc(Cl)cn1,?,-36,3,-8,-49*
Cc1c(C)n(Cc2ccccc2)c2ccc(C(=O)NCCc3ccccc3Cl)cc12,·,-14,2,-5,-6
Fc1ccc(CNn2cnnc2SCc2ccc(F)cc2)cc1,-9,41*,4,0,-7
COc1cc(Cl)ccc1OC1(C)CCN(Cc2ccccc2OC(F)F)C1 (configuration not stated),?,-18,·,·,·
CNC[C@H](O)c1ccc(O)c(O)c1,0,3,3,1,9
COc1cc(O)ccc1-c1nc2ccc(Br)cn2c1Nc1ccccc1C,·,10,-1,0,6
Cc1ccc(S(=O)(=O)CC(O)COc2ccc(F)cc2Cl)cc1 (configuration not stated),-64*,-9,1,-5,-12
COc1ccc(-c2nc(C#N)c(NCCN(C)C)o2)cc1,-61*,-8,·,·,·
COC(=O)c1c(-c2ccc(OC)cc2)sc2ccccc12,·,·,3,1,·
